Screens: PubChem, The Scripps Research Institute Molecular Screening Center
CHO-K1 Ca antag = nonselective inhibitor or artifact in parental CHO-K1 cells | hit rate 0.6% among 360,000 | AID 602250 | ATP-induced calcium, Fluo-8 fluorescence | inhibition, % at 3 µM;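 active = inhibition above a per-plate cutoff, the plate's mean sample inhibition plus 3 SD, cut at about 24% in these data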;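 note: 0% = DMSO plus EC80 ATP and 100% = DMSO alone without ATP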
M1 ag parental = counter-screen for M1 agonists: effect in parental CHO-K1 cells. Fluo-8 calcium fluorescence; scaled to maximal ATP response, vehicle zero. activation, % at 3 µM. hit rate 0.48% among 360,000; in the data active = activation above about 15%;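 note: untransfected CHO-K1 host cells lacking M1 receptor as counterscreen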
M1 PAM parental = counter-screen for M1 PAMs: effect in parental CHO-K1 cells | ATP EC20, Fluo-8 calcium fluorescence; 0% at ATP EC20, 100% at ATP max | activation, % at 3 µM | hit rate 0.02% among 360,000;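 active = activation above the run cutoff, the mean activation of all test compounds plus 3 SD, cut at about 40% in these data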;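 note: peak over basal fluorescence ratio in a 140 s read after ATP addition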
CHRM1 PAM = human CHRM1 positive allosteric modulation; CHO-K1 hM1, Fluo-8 calcium fluorescence, ACh EC20; 0% = ACh EC20, 100% = maximal ACh; activation, % at 3 µM; hit rate 0.088% among 360,000; P11229; in the data active = activation above about 19%, passing the limit was not always enough
Target sequence (P11229 whole entry, looked up): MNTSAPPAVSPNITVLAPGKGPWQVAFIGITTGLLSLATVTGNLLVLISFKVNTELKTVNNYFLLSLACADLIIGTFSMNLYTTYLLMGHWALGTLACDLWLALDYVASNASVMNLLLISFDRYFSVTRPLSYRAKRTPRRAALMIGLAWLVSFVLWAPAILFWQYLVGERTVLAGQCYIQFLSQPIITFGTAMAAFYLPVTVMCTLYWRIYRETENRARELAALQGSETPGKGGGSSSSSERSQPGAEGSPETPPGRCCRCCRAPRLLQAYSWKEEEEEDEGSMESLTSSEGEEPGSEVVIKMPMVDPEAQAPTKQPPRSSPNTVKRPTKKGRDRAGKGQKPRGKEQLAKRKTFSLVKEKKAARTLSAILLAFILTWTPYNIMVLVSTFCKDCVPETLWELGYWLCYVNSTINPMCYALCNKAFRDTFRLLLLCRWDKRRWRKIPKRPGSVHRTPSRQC
CHRM1 antagonist = blocks human M1 muscarinic receptor. AID 588852. CHO-K1 hM1, Fluo-8 calcium fluorescence, ACh EC80 antagonist. inhibition, % at 3 µM. P11229. hit rate 1.3% among 360,000;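 active = percent inhibition above its own plate's cutoff, namely the mean of that plate's compound wells plus 3 SD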;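 note: peak over basal fluorescence ratio during 140 s after agonist addition; 0% = ACh EC80 plus DMSO and 100% = DMSO alone without agonist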
CHRM1 agonist = agonists of human M1 muscarinic receptor. P11229. CHO-K1 hM1, Fluo-8 calcium fluorescence, agonist mode; 0% DMSO, 100% acetylcholine EC100. activation, % at 3 µM. hit rate 0.33% among 360,000;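 active = activation above the run's mean compound activation plus 3 SD, cut at about 16% in these data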;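 note: peak over basal fluorescence ratio within a 140 s kinetic read after compound addition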
An asterisk follows results filed as active; . = no result given. Only some compounds are listed: those with a hit (about 2.3% of all), similar ones and a draw of the others.

SMILES | CHO-K1 Ca antag | M1 ag parental | M1 PAM parental | CHRM1 PAM | CHRM1 antagonist | CHRM1 agonist
Cc1cccc(CNCCc2c[nH]c3ccccc23)c1 | -6 | 23* | 20 | 4 | 3 | -1
c1ccc(C(OCCN2CCN(c3ncccn3)CC2)c2ccccc2)cc1 | 2 | 4 | 5 | -27 | 48* | -6
CC[N+](C)(CC)CCCOC(=O)C(O)(c1ccccc1)C1CCCCC1 (stereo unspecified) | -9 | 0 | 32 | -23 | 96* | -9
C#CC[N+]1(C)[C@@H]2CC[C@H]1CC(OC(=O)C(CO)c1ccccc1)C2 (stereo partly specified) | -17 | 0 | 6 | -31 | 99* | -9
O=S(=O)(NC1CN2CCC1CC2)c1ccc(Cl)cc1 (stereo unspecified) | -8 | 1 | -11 | -19 | 25* | -12
COc1ccc(OC(=O)N(C)C[C@@H]2OCc3cnnn3CCCC(=O)N([C@H](C)CO)C[C@@H]2C)cc1 | -2 | 0 | 1 | -2 | -6 | -2
COC(=O)C1=C(c2ccc(F)cc2F)C[C@@H]2CC[C@H]1N2C(=O)N1CCCCC1 | -14 | 0 | 9 | 12 | -20 | -6
O=C1NC(=S)NC(=O)C1=Cc1cccc2cc3ccccc3cc12 | -6 | -1 | 1 | 12 | -14 | -5
COC(=O)C1=C(c2ccc(F)cc2OCc2ccccc2)C[C@@H]2CC[C@H]1N2C(=O)N1CCOCC1 | -11 | -1 | 9 | 10 | -11 | -8
COC(=O)C1=C(c2c(C)noc2C)C[C@@H]2CC[C@H]1N2C(=O)NCc1ccc(F)cc1 | -11 | 0 | 2 | 5 | 1 | -1
C[C@H]1COc2cccc(N3CCN(C)CC3)c2S(=O)(=O)N1 | -12 | 1 | 13 | . | . | .
CN1/C(=C\C=Nc2ccccc2)C(C)(C)c2ccccc21 | 4 | 1 | -18 | -5 | 10 | -3
COC(=O)C1=C(c2ccc(OCc3ccccc3)cc2)C[C@@H]2CC[C@H]1N2C(=O)NCc1cccc(OC)c1 | -8 | 2 | 4 | -3 | 8 | -4
COc1ccc(CN2CCCC(C(=O)c3ccc(Cl)cc3)C2)c(OC)c1 (stereo unspecified) | -7 | 7 | 19 | -23 | 39* | -6
CC(=O)Nc1ccc(S(=O)(=O)N2Cc3cnnn3-c3ccccc3C2C#N)cc1 (stereo unspecified) | -8 | 0 | -7 | 5 | -6 | -2
COc1cc(C(=O)OC2C[C@H]3CC[C@@H](C2)N3C)ccc1O (stereo partly specified) | -10 | 1 | 8 | -4 | 0 | -10
Fc1ccc(CCNCc2ccc(Br)cc2)cc1 | -15 | 4 | 41* | 3 | -3 | -9
CC(C)Cc1nnc(NC(=O)CCC(=O)N2CCN(CCOC(c3ccccc3)c3ccccc3)CC2)s1 | -12 | 0 | 19 | -4 | -5 | -9
COC(=O)C1=C(c2cc3ccccc3o2)C[C@@H]2CC[C@H]1N2C(=O)NCc1ccc(C(F)(F)F)cc1 | -13 | 1 | 18 | -10 | 3 | -11
O=C1Nc2ccc(Br)cc2C(c2ccccc2)=NC1O (stereo unspecified) | 7 | 0 | -8 | 17 | -3 | 2
COc1cccc(CNC2CN3CCC2CC3)c1OC (stereo unspecified) | -26 | 1 | 18 | -35 | 73* | -12
COC(=O)C1=C(c2ccc(F)cc2OCc2ccccc2)C[C@@H]2CC[C@H]1N2C(=O)N1CCC(C)CC1 | 5 | -1 | 3 | -39 | 78* | -14
COc1ccn(C)c(=O)c1C#N | -5 | 0 | 5 | -3 | 3 | -4
O=C(c1ccc(C(F)(F)F)cc1)C1CCCN(Cc2ccc(CO)o2)C1 (stereo unspecified) | -9 | 1 | 10 | -26 | 61* | -7
NC(=O)c1ccsc1NC(=O)COC(=O)Cc1ccccc1 | 25* | 11 | -7 | -6 | 11 | 3
O=C1Nc2ccc(Br)cc2C(c2ccc(Cl)cc2)=NC1O (stereo unspecified) | 13 | 23* | 9 | 9 | 2 | 11
Fc1ccccc1CN1Cc2ccccc2-n2nncc2C1 | -10 | 2 | 15 | 3 | -4 | -7
